Laboratory results reported in PubChem BioAssay (NCATS).
Inconclusive results are not listed. Entries that show only a call come without a potency. Active and inactive are the calls of the source. Calls come from the whole dose curve; as a rule, active = well fitted cell-killing curve with a large enough effect; inconclusive = small, poorly fitted or top-dose-only effect; inactive = flat fitted curve, though single readings scatter. Peptide text beside a SMILES is read from it.

Assays:
[1] = Cell Viability - LYMP2-025 (AID 976); conditions: LYMP2-025 lymphoblastoid cell viability; series mostly up to 92.2 µM;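 note: cells exposed to compound for 24 h at 37 °C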
In short: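 Seed 2500 LYMP2-025 cells/well; 5 hr at 37 C; add compound; 24 hr at 37 C; add CellTiter-Glo; 30 min RT; read luminescence. AC50 from Hill-modelled concentration-response.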

[2] = Cell Viability - LYMP2-012 (AID 982); conditions: LYMP2-012 lymphoblastoid cell viability qHTS; series mostly up to 92.2 µM;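 note: cellular ATP by luciferase luminescence where a drop means cytotoxicity; cells exposed to compound for one day before reading; nearly all actives have a fitted effect of over 55% in size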
[3] = Cell Viability - LYMP2-002 (AID 977); conditions: LYMP2-002 lymphoblastoid cell viability, qHTS; series mostly up to 92.2 µM;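 note: compound exposure lasted 24 h at 37 °C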
In short: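 Cytotoxicity is scored as concentration-dependent loss of cellular ATP in a human lymphoblastoid line after 24 hr compound treatment at 37 C. AC50 is obtained by modelling concentration-response data with the Hill equation.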

[4] = Cell Viability - LYMP2-006 (AID 978); conditions: LYMP2-006 lymphoblastoid cell viability, qHTS; series mostly up to 92.2 µM; note: nearly all actives have a fitted effect of over 60% in size
In short: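 Cells are seeded at 2500 per well and rested 5 hr at 37 C. Compounds are added across a concentration series for 24 hr at 37 C, after which ATP is quantified by luciferase luminescence.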

[5] = Cell Viability - LYMP2-007 (AID 979); conditions: LYMP2-007 lymphoblastoid cell viability; series mostly up to 92.2 µM;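 note: cells exposed to compound for 24 h before reading; nearly all actives have a fitted effect of over 60% in size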
In short: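 Luminescent ATP signal (CellTiter-Glo) serves as the viability read-out after 24 hr compound treatment of lymphoblastoid cells in complete medium at 37 C. Concentration-response data were fitted to the Hill equation to give AC50 values.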

[6] = Cell Viability - LYMP2-008 (AID 980); conditions: LYMP2-008 lymphoblastoid cell viability, qHTS; series mostly up to 92.2 µM; note: nearly all actives have a fitted effect of over 60% in size
In short: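 qHTS, human lymphoblastoid line, 2500 cells/well; 5 hr preincubation, 24 hr compound, 37 C. CellTiter-Glo ATP luminescence. AC50 via Hill equation. Tetraoctylammonium bromide positive control.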

[7] = Cell Viability - LYMP2-010 (AID 981); conditions: LYMP2-010 lymphoblastoid cell viability, qHTS; series mostly up to 92.2 µM; note: nearly all actives have a fitted effect of over 55% in size
In short: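 Luminescent ATP signal (CellTiter-Glo) served as the viability read-out. Cells of the human lymphoblastoid line were treated with compound over a concentration range for 24 hours at 37 C, and AC50 values came from Hill-equation modeling.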

[8] = Cell Viability - LYMP2-014 (AID 983); conditions: LYMP2-014 lymphoblastoid cells, viability qHTS; series mostly up to 92.2 µM;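 note: cells exposed to compound for 24 h at 37 °C; nearly all actives have a fitted effect of over 50% in size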
In short: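 Luminescent ATP signal (CellTiter-Glo, 30 min at room temperature) serves as the viability read-out after 24 hr compound exposure at 37 C. Cells were seeded at 2500 per well and settled 5 hr beforehand.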

[9] = Cell Viability - LYMP2-016 (AID 984); conditions: LYMP2-016 lymphoblastoid cell viability, qHTS; series mostly up to 92.2 µM; note: nearly all actives have a fitted effect of over 55% in size
In short: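 Cells were seeded at 2500 per well and rested 5 hr before a 24 hr compound exposure at 37 C. Viability was then gauged as cellular ATP by luciferase luminescence, with AC50 values fitted to the Hill equation.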

[10] = Cell Viability - LYMP2-018 (AID 985); conditions: LYMP2-018 lymphoblastoid cells, viability (qHTS); series mostly up to 92.2 µM; note: nearly all actives have a fitted effect of over 50% in size
In short: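 Luminescent ATP signal (CellTiter-Glo, read after 30 min at room temperature) reports viable cells after 24 hr compound treatment at 37 C. Concentration-response data were fitted to the standard Hill equation for AC50.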
Potency is the fitted concentration of half-maximal effect.

Cc1cc(O)c2c(c1)C(=O)c1cc(O)cc(O)c1C2=O
Potency [1]: inactive
Potency [2]: inactive

NS(=O)(=O)c1cc(C(=O)O)c(NCc2ccco2)cc1Cl
Potency [1]: inactive
Potency [3]: inactive
Potency [4]: inactive
Potency [5]: inactive
Potency [6]: inactive
Potency [7]: inactive
Potency [2]: inactive
Potency [8]: inactive
Potency [9]: inactive
Potency [10]: inactive

c1ccc2[nH]c(-c3cscn3)nc2c1
Potency [1]: inactive
Potency [3]: inactive
Potency [4]: inactive
Potency [5]: inactive
Potency [6]: inactive
Potency [7]: inactive
Potency [2]: inactive
Potency [8]: inactive
Potency [9]: inactive
Potency [10]: inactive

CN(C)c1ccc2nc3ccc(=[N+](C)C)cc-3sc2c1
Potency [1]: 3.98 µM (active)
Potency [3]: 3.16 µM (active)
Potency [4]: 5.01 µM (active)
Potency [5]: 7.94 µM (active)
Potency [6]: 3.16 µM (active)
Potency [7]: 6.31 µM (active)
Potency [2]: 6.31 µM (active)
Potency [8]: 3.98 µM (active)
Potency [9]: 3.98 µM (active)
Potency [10]: 7.94 µM (active)

COc1c2occc2cc2ccc(=O)oc12
Potency [1]: inactive
Potency [3]: inactive
Potency [4]: inactive
Potency [5]: inactive
Potency [6]: inactive
Potency [7]: inactive
Potency [2]: inactive
Potency [8]: inactive
Potency [9]: inactive
Potency [10]: inactive

CC(=O)Nc1ccc(O)cc1
Potency [1]: inactive
Potency [3]: inactive
Potency [4]: inactive
Potency [5]: inactive
Potency [6]: inactive
Potency [7]: inactive
Potency [2]: inactive
Potency [8]: inactive
Potency [9]: inactive
Potency [10]: inactive

Nc1ccc(S(N)(=O)=O)cc1
Potency [1]: inactive
Potency [3]: inactive
Potency [4]: inactive
Potency [5]: inactive
Potency [6]: inactive
Potency [7]: inactive
Potency [2]: inactive
Potency [8]: inactive
Potency [9]: inactive
Potency [10]: inactive

CCCCC(CC)COC(=O)C(C#N)=C(c1ccccc1)c1ccccc1 (stereo not drawn)
Potency [1]: inactive
Potency [3]: inactive
Potency [4]: inactive
Potency [5]: inactive
Potency [6]: inactive
Potency [7]: inactive
Potency [2]: inactive
Potency [8]: inactive
Potency [9]: inactive
Potency [10]: inactive

CCc1nc(N)nc(N)c1-c1ccc(Cl)cc1
Potency [1]: inactive
Potency [4]: inactive
Potency [5]: 50.1 µM (active)
Potency [8]: inactive
Potency [9]: inactive
Potency [10]: inactive

COC(=O)[C@H](Cc1ccccc1)NC(=O)[C@@H](N)CC(=O)O (H-Asp-Phe-OMe)
Potency [1]: inactive
Potency [3]: inactive
Potency [4]: inactive
Potency [5]: inactive
Potency [6]: inactive
Potency [7]: inactive
Potency [2]: inactive
Potency [8]: inactive
Potency [9]: inactive
Potency [10]: inactive

CCCc1cc(=O)[nH]c(=S)[nH]1
Potency [1]: inactive
Potency [3]: inactive
Potency [4]: inactive
Potency [5]: inactive
Potency [6]: inactive
Potency [7]: inactive
Potency [2]: inactive
Potency [8]: inactive
Potency [9]: inactive
Potency [10]: inactive

CS(=O)(=O)OCCCCOS(C)(=O)=O
Potency [1]: inactive
Potency [3]: inactive
Potency [4]: inactive
Potency [5]: inactive
Potency [6]: inactive
Potency [7]: inactive
Potency [2]: inactive
Potency [8]: inactive
Potency [9]: inactive
Potency [10]: inactive

Cc1ccc(C)c(OCCCC(C)(C)C(=O)O)c1
Potency [1]: inactive
Potency [3]: inactive
Potency [4]: inactive
Potency [5]: inactive
Potency [6]: inactive
Potency [7]: inactive
Potency [2]: inactive
Potency [8]: inactive
Potency [9]: inactive
Potency [10]: inactive
